This excerpt belongs to a sample that is enriched for hits.
Tb PYK inh: blocks Trypanosoma brucei pyruvate kinase | Q57TT1 | Potency, µM (series often up to 76.8 µM), for the others: at the highest dose activity, negative = inhibition, actives largely listed as inhibitors | TbPYK enzyme, Kinase-Glo Plus ATP luminescence, 45 min | 410,000 tested, 0.12% active; further: potency means the concentration at half of the fitted maximal effect; on the % scale 0 is the no-effect control and ±100 the full control effect; nearly all actives have a fitted effect of over 50% in size
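Assay buffer: 50 mM TEA pH 7.2, 100 mM KCl, 10 mM MgCl2, 0.05% BSA, 0.01% Tween-20. Pyruvate kinase from T. brucei plus substrate met compound, then ADP (130 uM final). Luminescence was read post 45 min RT.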
Shiga toxin inh: inhibitors of Shiga toxin in Vero cells. Vero cells, Shiga toxin protein synthesis inhibition reporter. inhibition, % at 38.7 µM. 290,000 tested, 9.2% active; in the data active means inhibition mostly above about 28%, no sharp cut-off; inactive means mostly below about 43%; further: 0% is about no effect
Cycloheximide cs: counter-screen for Shiga toxin inhibitors: cycloheximide protein synthesis inhibition; cell reporter, cycloheximide protein synthesis inhibition counterscreen; max response, %; 300,000 tested, 12% active; AID 2314; in the data active means max response mostly above about 13%, no sharp cut-off; inactive means mostly below about 14%; further: read at 38.3 µM for the half of the compounds with a filed dose; 0% is about no effect
LmPK inh: LmPK (Leishmania mexicana) enzyme inhibition. Q27686. purified LmPK, Kinase-Glo ATP luminescence, 1 h. Potency, µM (doses to about 57.5 µM), for inactives: at the highest dose activity change, negative = inhibition, usual class: inhibitors. 290,000 tested, 0.37% active; further: potency means the concentration at half of the fitted maximal effect; on the % scale 0 is the no-effect control and ±100 the full control effect
Target sequence (Q27686 whole entry, looked up): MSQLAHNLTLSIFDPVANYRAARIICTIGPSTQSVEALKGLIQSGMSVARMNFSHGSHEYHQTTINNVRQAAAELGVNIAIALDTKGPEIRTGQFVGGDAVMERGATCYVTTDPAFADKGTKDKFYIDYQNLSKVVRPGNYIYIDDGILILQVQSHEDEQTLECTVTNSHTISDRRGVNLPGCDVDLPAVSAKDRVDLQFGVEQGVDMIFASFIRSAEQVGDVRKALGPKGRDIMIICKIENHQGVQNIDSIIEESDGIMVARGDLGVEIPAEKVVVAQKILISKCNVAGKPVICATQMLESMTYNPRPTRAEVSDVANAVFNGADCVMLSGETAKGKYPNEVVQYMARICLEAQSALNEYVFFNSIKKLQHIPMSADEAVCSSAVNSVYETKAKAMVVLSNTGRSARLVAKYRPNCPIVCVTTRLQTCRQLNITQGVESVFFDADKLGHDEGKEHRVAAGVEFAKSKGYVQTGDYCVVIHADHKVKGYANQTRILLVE
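ATP generated from ADP (0.1 mM) and PEP (0.5 mM) by 0.1 nM LmPK over 1 h at room temperature (pH 7.2 imidazole buffer) was detected by coupled luciferase luminescence. Values were normalized to uninhibited and no-enzyme wells.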
RE007 growth inh: less growth of the S. pombe RE007 Vpr strain; S. pombe RE007 Vpr strain, BacTiter-Glo ATP luminescence, 24 h; Potency, µM (top dose mostly 92.2 µM), inactives show at the highest dose activity change, negative = less growth, actives largely listed as inhibitors; 360,000 tested, 0.21% active; AID 651644; active means well fitted falling curve with a large enough effect; inconclusive means small, poorly fitted or top-dose-only effect; inactive means no such curve, though single readings can be large or run the other way; further: potency means the concentration at half of the fitted maximal effect; on the % scale 0 is the no-effect control and ±100 the full control effect; nearly all actives have a fitted effect of over 50% in size
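Fission yeast strain RE007, carrying one chromosomally integrated HIV-1 vpr copy, was seeded at OD 0.01 in PMG+AL medium with 23 nL pinned compound. After 24 h at 30 °C and 99% humidity, viability was read by BacTiter-Glo luminescence.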
FBPA Giardia inh: blocks Giardia fructose-bisphosphate aldolase activity; purified Giardia FBPA; Potency, µM (titrated, usually from 59.6 µM), without a hit: top-dose activity, negative = inhibition, usual class: inhibitors; 290,000 tested, 0.71% active; further: potency means the concentration at half of the fitted maximal effect; on the % scale 0 is the no-effect control and ±100 the full control effect; nearly all actives have a fitted effect of over 55% in size
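40 nM FBPA preincubated 10 min at RT with compound (up to 57.5 uM final), then substrate plus GAPDH/TPI/NAD/arsenate coupling and diaphorase/resazurin added. Fluorescence read after 20 min at RT, 525/598 nm.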
Numbers without * were called inactive; u = inconclusive; x = no result given; [ ] = dose if it differs, or a comment. Unless noted, the call rests on the fitted dose curve; in most records, active means well fitted curve in the direction sought with a large enough effect; inconclusive means small, poorly fitted or top-dose-only effect, or another doubt; inactive means no such curve, though single readings can be large; an effect the other way counts as inactive or inconclusive.

SMILES	Tb PYK inh	Shiga toxin inh	Cycloheximide cs	LmPK inh	RE007 growth inh	FBPA Giardia inh
O=c1cc(-c2ccccc2Cl)oc2c(Br)ccc(O)c12	-6%	78*	31*	3%	-2%	0%[89.2 µM]
COc1ccc(-c2nc(-c3ccc4c(c3)OCO4)[nH]c2-c2ccc(OC)cc2)cc1	4%	-7	5	2%	-28%	-4%
Cc1ccccc1NC(=O)CC1SCCNC1=O (configuration not stated)	6%	15	0	5%	-22%	-1%
O=C(CSc1nc2c(sc3ccccc32)c(=O)n1CCc1ccccc1)NCc1ccco1	1%	-3	-1	4%	-4%	2%
CCOC(=O)Nc1ccc(C)cc1Br	8%	-2	1	-2%	-10%	0%
CCOC(=O)NC(NC(=S)Nc1ccc(OC)cc1)C(Cl)(Cl)Cl (configuration not stated)	-5%	-14	1	2%	9%	3%
CC(C)C(=O)Nc1ccc2nn(-c3ccc(F)cc3)nc2c1	-7%	46*	28*	-2%	-19%	10%
Cc1cc(C)nc(Nc2ccc(C)c([N+](=O)[O-])c2)n1	7%	54*	17*	1%	-27%	-12%
CNc1nc(C)c(C(=O)OCC(=O)OC)s1	-2%	42	29	-2%	-20%	-1%
Cc1ccc(C(=O)N(CCN2CCCCC2)CC2CCCN(C3CCCC3)C2)s1 (configuration not stated)	7%	72*	33*	0%	-8%	1%
O=C(Nc1ccc(O)cc1)c1ccc(NC(=O)c2cccs2)cc1	2%	87*	38*	3%	-10%	3%
COc1cc(CN2CCN(C(=O)c3cccc4ccccc34)CC2)cc(OC)c1OC	4%	-7	-5	5%	1%	u
Cc1nc2sc(C(=O)OC(C)C)c(N)c2c(C)c1C	7%	41*	19*	-6%	-13%	-5%
COC(=O)c1cc(C#N)c(NCc2ccc(Cl)cc2Cl)nc1C	4%	-9	-4	1%	-20%	x
O=C1c2ccccc2C(Nc2ccc3c(c2)OCCO3)N1c1ccccn1 (configuration not stated)	-1%	70*	41*	4%	-6%	-9%
CCOC(=O)c1sc(Nc2ccc(C)cc2C)nc1C	2%	19	18*	8%	-12%	-12%
CCCCOc1ccc(C(C)NC(=O)c2cccc(Nc3nc4ccccc4n4nnnc34)c2)cc1 (configuration not stated)	1%	x	x	x	x	x
O=C(Nc1ccccn1)c1csc2c1CCCC2	0%	84*	49*	-11%	u	-4%
CCOC(=O)CN(C)Cc1cn(C)nc1-c1ccc(Oc2ccccc2)cc1	-3%	-4	-1	-2%	-6%	3%
O=C(/C=C/c1ccco1)Nc1nnc(-c2ccco2)s1	2%	48	14*	-1%	8%	-1%
Cc1ccc(Cl)c(OCC(=O)Nc2ccc3c(c2)OCCO3)c1	6%	112*	52*	9%	0%	-1%
Cc1ccc(/C=N/NC(=O)c2n[nH]c3c2CCCC3)cc1	1%	53*	32*	5%	-13%	3%
CC/C=C\C/C=C\C/C=C\C/C=C\C/C=C\C/C=C\CCC(=O)O[C@H](COCCCCCCCCCCCCCCCC)COP(=O)([O-])OCC[N+](C)(C)C	x	x	x	x	x	-5%
CC1CCc2c(sc(NC(=O)c3ccc(Cl)cc3Cl)c2C#N)C1 (configuration not stated)	1%	x	x	x	x	x
COc1ccc(Cl)cc1NC(=O)CN(C)S(=O)(=O)c1ccc2c(c1)CCCN2C(C)=O	-3%	x	x	x	x	x
SMILES	Tb PYK inh	Shiga toxin inh	Cycloheximide cs	LmPK inh	RE007 growth inh	FBPA Giardia inh
COc1ccc(-c2nn(-c3ccc(F)cc3F)c3c2cnc2ccc(F)cc23)cc1	1%	x	x	x	x	x
Cc1ccc(CNC(=O)CCCn2c(=O)c3ccccc3n(Cc3ccccc3C)c2=O)cc1	-4%	x	x	x	x	x
O=C(NC(=S)N1C[C@H]2C[C@H](C1)c1cccc(=O)n1C2)c1ccc(Cl)cc1	-19%	-5	-1	-15%	12%	u
Cc1nc(-c2ccccc2)sc1C(N)=O	4%	0	15	-4%	u	2%
CC(=O)c1sc(-c2cccc(Cl)c2)nc1C	2%	49	20*	-6%	-7%	4%
O=c1[nH]c2ccccc2c(O)c1SCCO	-6%	3	-2	2%	3%	u
CNS(=O)(=O)c1ccc2nc(NC(=O)/C=C/c3ccco3)sc2c1	-14%	26	13	26%	-13%	-8%
CC(C)CC(=O)Nc1ccc(-c2nc3ccccc3c(=O)[nH]2)cc1	-2%	73*	32*	-4%	-14%	0%
Cc1ccc(NC(=S)Nc2ccc(F)cc2)cc1C	-6%	28	12	8%	4%	-20%
O=C(/C=C/c1ccccc1)NC(=S)N1C[C@H]2C[C@H](C1)c1cccc(=O)n1C2	-11%	1	-3	-1%	-3%	u
CC(NC(=O)CN(C)S(=O)(=O)c1ccc(Br)s1)c1ccccc1 (configuration not stated)	3%	84*	36*	1%	-13%	-8%
CC(=O)N1N=C(c2cccnc2)CC1c1ccccc1O (configuration not stated)	4%	-4	1	1%	-6%	4%
Cc1nc(-c2ccc(C(F)(F)F)cc2)sc1C(=O)NN	-2%	37	15*	-6%	u	-11%
O=C(NC1CCCC1)c1cc2cc(Br)ccc2o1	0%	92*	51*	3%	u	-12%
CCCCNc1ccc(-c2nc(-c3ccccn3)no2)cc1[N+](=O)[O-]	-1%	x	x	x	x	x
CCOc1cc(/C=N/N=C2/NC(=O)C(CC(=O)O)S2)ccc1OCc1ccc(Cl)cc1Cl (configuration not stated)	-5%	24	-2	0%	18%	10%
CC(=O)Nc1ccc(N/C=C/C(=O)c2ccc(C)o2)cc1	4%	71*	22*	-15%	-4%	0%
Cc1nn(-c2ccccc2)c(C)c1/C=N/NC(=O)CSc1nnc(SCc2ccccc2Cl)s1	-4%	42	35*	-6%	10%	4%
Cc1c(O[C@@H]2O[C@H](CO)[C@@H](O)[C@H](O)[C@H]2O)ccc2c1oc(=O)c1ccccc12	4%	48	15*	0%	1%	9%
O=Nc1[nH]c(=O)c(/C=C(\O)c2ccccc2)nc1NO	-5%	62*	59*	-2%	-1%	u
Cc1ccc(NCN2C(=O)C3C4C=CC(C4)C3C2=O)cc1 (configuration not stated)	u	7	-5	1%	-1%	0%
O=C(C=Cc1ccc2c(c1)OCO2)OCC=Cc1ccc2c(c1)OCO2	2%	x	x	x	7%	x
O=C(Cc1c(O)c2ccccc2[nH]c1=O)NCc1ccccc1F	0%	94*	60*	1%	5%	-29%
CC(C)[C@H](CO)Nc1nc(Nc2cccc(Cl)c2)c2ncn(C(C)C)c2n1	x	x	x	x	x	-6%
CC1(C)OC2OC(COC(=O)c3ccccc3)C3OC(C)(C)OC3C2O1 (configuration not stated)	-9%	2	31*	-1%	3%	1%
CCN(CC)S(=O)(=O)c1ccc(C(=O)Nc2ccc(C(F)(F)F)n(C)c2=O)cc1	0%	51	-6	-3%	-15%	x
Cc1ccc(C(=O)OCC(=O)NC2CCCCC2)s1	0%	95*	34*	-3%	u	1%
Cn1cnc(S(=O)(=O)N2CCC(C(=O)Nc3ccc(F)cc3F)CC2)c1	-1%	x	x	x	x	x
CCOC(=O)c1sc(Nc2nc(C)cc(C)n2)nc1C	1%	-3	2	-16%	-5%	2%

High-throughput results as filed in PubChem.
